Assay results taken from PubChem BioAssay (NCATS).
Where “and” joins values, the source holds several entries; their conditions need not be identical. Equal values may be shown once. Inconclusive results are not listed. Calls of active or inactive are those of the source. Unless noted, calls come from the whole dose curve; as a rule, active = well fitted curve in the direction sought with a large enough effect; inconclusive = small, poorly fitted or top-dose-only effect, or another doubt; inactive = no such curve, though single readings can be large; an effect the other way counts as inactive or inconclusive.

How the values were obtained:
[1] = molecular target: Thyroid hormone receptor beta (Homo sapiens) (UniProt P10828); assay: qHTS assay for small molecule agonists of thyroid hormone receptor beta signaling (AID 588545; calls by dose curve;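 note: 0% = DMSO only and 100% = 10 nM T3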)
Outline: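 Efficacy and EC50 values derive from Hill fits of qHTS titration data, normalized to 10 nM T3 and DMSO-only wells. HEK 293 reporter cells were stimulated for 18 hrs at 37 C, with beta-lactamase activity measured by CCF4 fluorescence.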

[2] = qHTS assay for small molecule antagonists of retinoid X receptor alpha signaling (AID 588546; active = well fitted inhibition curve with a large enough effect in the signal ratio, with a control signal flat, not every such curve was filed as active; the % refers to the signal ratio;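 note: cells stimulated with 9-cis-retinoic acid as agonist; % is set by controls: 0 for no effect and ±100 for the full control effect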); conditions: HEK293T RXRa-UAS-bla, beta-lactamase ratio, antagonist mode; measured here: W530 green channel, cytotoxicity proxy
Outline: (§1)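 Beta-lactamase reporter inhibition, read as CCF4 fluorescence ratio (ex 405, em 460/530 nm) after 2 h at RT. HEK293T UAS-bla cells, 2500/well, were stimulated with 9-cis-RA at 500 or 100 nM final alongside test compound for 18 h at 37 C.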

[3] = molecular target: Retinoic acid receptor RXR-alpha (Homo sapiens) (UniProt P19793); assay: as above; conditions: HEK293T RXRa-UAS-bla, beta-lactamase ratio, antagonist mode
Outline: as §1

[4] = molecular target: Thyroid hormone receptor beta (Homo sapiens) (UniProt P10828); assay: qHTS assay for small molecule antagonists of thyroid hormone receptor beta signaling (AID 588547; active = well fitted inhibition curve with a large enough effect in the signal ratio, with a control signal flat, not every such curve was filed as active; the % refers to the signal ratio;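 note: cells stimulated with 0.4 nM T3 agonist during compound exposure; series mostly up to about 77 µM; % is set by controls: 0 for no effect and ±100 for the full control effect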); conditions: TR-UAS-bla HEK293, beta-lactamase ratio, antagonist mode, 18 h
Outline: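 TR-UAS-bla GripTite HEK293 cells in 2% charcoal/dextran FBS medium; compounds 0.59 nM to 92 uM with T3 at 0.4nM final, 18 h at 37 C. Beta-lactamase read by CCF4 fluorescence (460/530 nm); Hill fits gave IC50 and efficacy.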

[5] = molecular target: Voltage-gated inwardly rectifying potassium channel KCNH2 (Homo sapiens) (UniProt Q12809); assay: qHTS Assay for Small Molecule Inhibitors of the Human hERG Channel Activity (AID 588834);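 note: top concentration of the series differs between compounds; % is set by controls: 0 for no effect and ±100 for the full control effect; lower thallium flux fluorescence means stronger hERG block; nearly all actives have a fitted effect of over 50% in size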
Outline: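 Step 1: BacMam hERG transduction of U2OS, 4 hrs RT. Step 2: overnight 37 °C, plate 2000 cells/well, 4 hr. Step 3: FluxOR load, compound 10 min, stimulate, read fluorescence.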

[6] = qHTS assay for small molecule agonists of the antioxidant response element (ARE) signaling pathway (AID 651741; active = well fitted activation curve with a large enough effect in the signal ratio; the % refers to the signal ratio; note: potency is the fitted concentration of half-maximal effect)
Outline: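 Stably integrated ARE-beta-lactamase reporter HepG2 cells; 16 h compound incubation, 37 C; LiveBLAzer FRET substrate 2 h at room temperature; fluorescence intensity.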

[7] = qHTS assay for small molecule activators of the p53 signaling pathway (AID 651743; active = well fitted activation curve with a large enough effect in the signal ratio, not every such curve was filed as active; the % refers to the signal ratio; note: series mostly up to about 92 µM; % of control where 0% means no effect); conditions: HCT-116 p53RE-bla, beta-lactamase FRET ratio, 16 h; stronger effect = higher value
Outline: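 Following 16 hours of compound exposure at 37 C, HCT-116 cells bearing the p53RE-bla reporter were loaded with LiveBLAzer B/G FRET substrate for 2 hours at room temperature and fluorescence intensity was recorded.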

[8] = qHTS assay for small molecule activators of the nuclear factor-kappa B (NF-kB) signaling pathway (AID 651749; active = well fitted activation curve with a large enough effect in the signal ratio; the % refers to the signal ratio; note: series mostly up to about 77 µM; % of control where 0% means no effect); conditions: NF-kB-bla ME-180 cells, beta-lactamase FRET ratio, 16 h; stronger effect = higher value
Outline: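 In this qHTS format, compounds acting as activators increase NF-kB-driven beta-lactamase in ME-180 cells, measured as disrupted FRET after 16 hr exposure at 37C and 5% CO2.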

[9] = qHTS assay for environmental chemicals that activate the Aryl hydrocarbon Receptor (AhR) signaling pathway (AID 651777); conditions: 1A2-DRE human hepatoma cells, luciferase, 24 h; stronger effect = higher value; note: % of control where 0% means no effect; nearly all actives have a fitted effect of over 15% in size
Outline: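 Stable CYP1A2 promoter/DRE-luciferase human hepatoma line treated 24 hr; One-Glo luminescence, 30 min RT.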

[10] = molecular target: Peroxisome proliferator-activated receptor alpha (Homo sapiens) (UniProt Q07869); assay: qHTS assay for small molecule agonists of the peroxisome proliferator-activated receptor alpha (PPARalpha) signaling pathway (AID 651778); conditions: PathHunter PPARalpha complementation, chemiluminescence, 6 h; stronger effect = higher value; note: % of control where 0% means no effect
Outline: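 Enzyme-fragment complementation assay in which ligand-bound PPARalpha translocates and forms an active enzyme that generates chemiluminescence. Cells were plated overnight, exposed to compound for 6 hr at 37 C, and then given detection reagent for 60 min at room temperature.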

[11] = molecular target: Nuclear receptor ROR-gamma (Homo sapiens) (UniProt P51449); assay: qHTS assay for small molecule antagonists of the retinoid-related orphan receptor gamma (ROR-gamma) signaling pathway (AID 651802);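 note: CHO cells with doxycycline-induced ROR-gamma expression; series mostly up to about 92 µM; % is set by controls: 0 for no effect and ±100 for the full control effect; nearly all actives have a fitted effect of over 60% in size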
Outline: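 Steps: cells dispensed; compound or DMSO transferred by pin tool; doxycycline added to induce the ROR response element-driven luciferase; plates held 16hr at 37C; ONE-Glo added and luminescence measured.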

[12] = qHTS assay for small molecule agonists of the antioxidant response element (ARE) signaling pathway measured by Nrf2-dependant transcriptional activity (AID 720636; active = well fitted curve in the direction sought with a large enough effect in the repeat runs; an effect the other way counts as inactive or inconclusive;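 note: HepG2 cells with an ARE-driven luciferase reporter; % of control where 0% means no effect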)
Outline: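 Reporter gene assay, HepG2 ARE-luc: 16 hr compound, 37 C, 5% CO2; read-out luciferase luminescence.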

[13] = qHTS assay for small molecule antagonists of the retinoid-related orphan receptor gamma (ROR-gamma) signaling pathway - cell viability counter screen (AID 720652; active = well fitted curve in the direction sought with a large enough effect in the repeat runs; an effect the other way counts as inactive or inconclusive;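 note: CHO reporter cells with doxycycline-induced ROR-gamma expression; series mostly up to about 92 µM; compound exposure lasted 16 hr before ATP read; % is set by controls: 0 for no effect and ±100 for the full control effect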)
Outline: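 Steps: seed CHO cells bearing TET-inducible ROR and ROR response element-luciferase; rest 5 hr at 37 C; add compound, then doxycycline; incubate 16 hr; add CellTiter-Glo and read luminescence as ATP-based viability.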

[14] = qHTS assay for small molecule agonists of the antioxidant response element (ARE) signaling pathway measured by Nrf2-dependant transcriptional activity - cell viability counter screen (AID 720653; active = well fitted curve in the direction sought with a large enough effect in the repeat runs; an effect the other way counts as inactive or inconclusive; note: % is set by controls: 0 for no effect and ±100 for the full control effect); conditions: ARE-bla HepG2 viability, CellTiter-Glo ATP luminescence, 16 h; stronger effect = lower value
Outline: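 ARE-bla HepG2 cells treated with compounds for 16 h at 37C; this counter screen measures viability as intracellular ATP by CellTiter-Glo luminescence after 30 min at room temperature.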

[15] = qHTS assay for cell viability of HEK293 cells (AID 743288); conditions: ATP luminescence (CellTiter-Glo), 18 h, stronger effect = lower value; note: % is set by controls: 0 for no effect and ±100 for the full control effect; nearly all actives have a fitted effect of over 50% in size
Outline: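 Viable-cell counts were inferred from luciferase-based ATP content in HEK293 cells seeded at 2,000/well, pre-incubated ≥5 h, then dosed with DMSO-solubilised compounds for 18 h at 37 C.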

[16] = qHTS assay for cell viability of the p53RE-bla HCT-116 cell line (AID 743292); note: % is set by controls: 0 for no effect and ±100 for the full control effect; nearly all actives have a fitted effect of over 55% in size
Outline: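 Readout: CellTiter-Glo luminescence after 30 min RT. Treatment: compounds in DMSO, 16 h, 37 C. Cells: CellSensor p53RE-bla HCT-116, 4,000/well, preincubated 5 h.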

[17] = Primary qHTS for inhibitors of nuclear receptor binding SET domain protein 2 (NSD2) in an RCH-ACV wild type WT cells (2C) (AID 1645877); note: potency is the fitted concentration of half-maximal effect; nearly all actives have a fitted effect of over 70% in size
[18] = molecular target: Glutathione peroxidase 1 (Homo sapiens) (UniProt P07203); assay: Primary qHTS Assay for Inhibitors of Recombinant Selenoprotein Glutathione Peroxidase 1 (GPX1) (AID 1845191); note: % is set by controls: 0 for no effect and ±100 for the full control effect; nearly all actives have a fitted effect of over 65% in size
Outline: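 GR-coupled readout: NADPH consumption tracked by fluorescence, ex 340/em 450 nm, at t=0 and after 15 min at RT. Final mix 10 nM GPX1, 1 mM GSH, 0.5 mM CHP, 0.5 mM NADPH, 100 nM GR, 0.01% BSA, following 30 min enzyme–compound preincubation.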

[19] = qHTS drug screen for cell cycle checkpoint inhibitors in PARPi-resistant BRCA-mutant ovarian cancer cell lines. (AID 1963452; calls by dose curve); conditions: PEO1/OlaR viability, CellTiter-Glo luminescence, 96 h, stronger effect = lower value
Outline: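 PEO1, PEO4 and PEO1/OlaR ovarian cancer cells, 600 per well, exposed 96 h at 37C to a dilution series. Viability read by CellTiter-Glo luminescence, normalized to DMSO and empty wells; activity summarized as Z-AUC.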

Thyroid hormone receptor beta (Homo sapiens), sequence (P10828 whole entry, looked up): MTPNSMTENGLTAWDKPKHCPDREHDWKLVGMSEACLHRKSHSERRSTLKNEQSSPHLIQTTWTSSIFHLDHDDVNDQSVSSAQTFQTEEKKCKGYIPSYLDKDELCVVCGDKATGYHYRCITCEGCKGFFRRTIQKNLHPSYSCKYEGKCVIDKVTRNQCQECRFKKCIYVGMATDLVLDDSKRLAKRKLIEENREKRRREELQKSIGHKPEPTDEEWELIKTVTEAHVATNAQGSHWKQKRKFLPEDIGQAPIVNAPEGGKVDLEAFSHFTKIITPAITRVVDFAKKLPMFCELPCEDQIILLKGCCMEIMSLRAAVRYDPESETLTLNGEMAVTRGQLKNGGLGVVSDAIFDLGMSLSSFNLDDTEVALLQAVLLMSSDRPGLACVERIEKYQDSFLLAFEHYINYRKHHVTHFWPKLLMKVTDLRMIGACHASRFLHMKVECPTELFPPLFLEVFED
Retinoic acid receptor RXR-alpha (Homo sapiens), sequence (P19793 whole entry, looked up): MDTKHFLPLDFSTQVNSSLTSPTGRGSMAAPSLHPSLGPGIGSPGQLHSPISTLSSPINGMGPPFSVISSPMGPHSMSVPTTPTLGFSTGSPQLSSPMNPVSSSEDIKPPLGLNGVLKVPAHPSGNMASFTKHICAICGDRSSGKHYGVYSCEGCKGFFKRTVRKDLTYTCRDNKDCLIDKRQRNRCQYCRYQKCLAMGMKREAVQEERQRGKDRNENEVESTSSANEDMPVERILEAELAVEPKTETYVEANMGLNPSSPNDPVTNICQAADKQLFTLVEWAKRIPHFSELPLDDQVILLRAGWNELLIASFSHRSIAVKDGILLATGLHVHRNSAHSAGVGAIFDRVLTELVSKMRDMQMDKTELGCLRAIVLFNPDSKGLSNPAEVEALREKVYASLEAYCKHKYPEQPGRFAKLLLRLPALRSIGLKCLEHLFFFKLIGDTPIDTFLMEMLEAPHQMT
Peroxisome proliferator-activated receptor alpha (Homo sapiens), sequence (Q07869 whole entry, looked up, the tested form may be a part): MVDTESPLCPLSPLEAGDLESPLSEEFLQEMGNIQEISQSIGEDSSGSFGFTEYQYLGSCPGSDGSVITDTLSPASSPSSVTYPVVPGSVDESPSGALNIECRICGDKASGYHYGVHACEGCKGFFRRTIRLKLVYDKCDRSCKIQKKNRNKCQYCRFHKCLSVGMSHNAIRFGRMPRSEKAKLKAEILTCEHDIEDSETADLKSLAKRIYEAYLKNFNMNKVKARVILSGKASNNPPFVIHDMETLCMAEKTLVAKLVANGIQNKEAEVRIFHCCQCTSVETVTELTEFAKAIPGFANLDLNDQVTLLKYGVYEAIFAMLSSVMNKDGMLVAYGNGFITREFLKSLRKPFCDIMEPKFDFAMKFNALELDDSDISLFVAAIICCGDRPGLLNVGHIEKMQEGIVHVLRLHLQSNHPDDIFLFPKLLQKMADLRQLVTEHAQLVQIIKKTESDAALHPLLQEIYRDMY
Glutathione peroxidase 1 (Homo sapiens), sequence (P07203 whole entry, looked up): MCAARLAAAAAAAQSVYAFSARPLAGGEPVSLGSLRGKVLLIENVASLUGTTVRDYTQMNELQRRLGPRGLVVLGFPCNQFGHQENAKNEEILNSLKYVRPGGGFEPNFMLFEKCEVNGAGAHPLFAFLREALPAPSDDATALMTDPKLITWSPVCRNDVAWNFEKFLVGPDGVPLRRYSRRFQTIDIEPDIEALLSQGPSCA
Nuclear receptor ROR-gamma (Homo sapiens), sequence (P51449 whole entry, looked up): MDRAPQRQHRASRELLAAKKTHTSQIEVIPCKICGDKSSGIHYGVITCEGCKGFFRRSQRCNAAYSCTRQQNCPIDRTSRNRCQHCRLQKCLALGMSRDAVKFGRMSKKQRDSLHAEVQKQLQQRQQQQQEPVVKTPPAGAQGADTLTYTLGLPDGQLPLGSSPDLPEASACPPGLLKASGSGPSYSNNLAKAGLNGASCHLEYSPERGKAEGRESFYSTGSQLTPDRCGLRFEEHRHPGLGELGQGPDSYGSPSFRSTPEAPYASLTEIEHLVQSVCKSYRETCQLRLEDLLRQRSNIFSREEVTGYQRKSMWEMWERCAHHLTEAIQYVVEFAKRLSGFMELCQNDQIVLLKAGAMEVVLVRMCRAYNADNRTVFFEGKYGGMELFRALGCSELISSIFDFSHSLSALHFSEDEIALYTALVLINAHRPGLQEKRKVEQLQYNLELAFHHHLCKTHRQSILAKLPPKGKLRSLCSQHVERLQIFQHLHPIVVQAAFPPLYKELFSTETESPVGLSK
Voltage-gated inwardly rectifying potassium channel KCNH2 (Homo sapiens), sequence (Q12809 whole entry, looked up): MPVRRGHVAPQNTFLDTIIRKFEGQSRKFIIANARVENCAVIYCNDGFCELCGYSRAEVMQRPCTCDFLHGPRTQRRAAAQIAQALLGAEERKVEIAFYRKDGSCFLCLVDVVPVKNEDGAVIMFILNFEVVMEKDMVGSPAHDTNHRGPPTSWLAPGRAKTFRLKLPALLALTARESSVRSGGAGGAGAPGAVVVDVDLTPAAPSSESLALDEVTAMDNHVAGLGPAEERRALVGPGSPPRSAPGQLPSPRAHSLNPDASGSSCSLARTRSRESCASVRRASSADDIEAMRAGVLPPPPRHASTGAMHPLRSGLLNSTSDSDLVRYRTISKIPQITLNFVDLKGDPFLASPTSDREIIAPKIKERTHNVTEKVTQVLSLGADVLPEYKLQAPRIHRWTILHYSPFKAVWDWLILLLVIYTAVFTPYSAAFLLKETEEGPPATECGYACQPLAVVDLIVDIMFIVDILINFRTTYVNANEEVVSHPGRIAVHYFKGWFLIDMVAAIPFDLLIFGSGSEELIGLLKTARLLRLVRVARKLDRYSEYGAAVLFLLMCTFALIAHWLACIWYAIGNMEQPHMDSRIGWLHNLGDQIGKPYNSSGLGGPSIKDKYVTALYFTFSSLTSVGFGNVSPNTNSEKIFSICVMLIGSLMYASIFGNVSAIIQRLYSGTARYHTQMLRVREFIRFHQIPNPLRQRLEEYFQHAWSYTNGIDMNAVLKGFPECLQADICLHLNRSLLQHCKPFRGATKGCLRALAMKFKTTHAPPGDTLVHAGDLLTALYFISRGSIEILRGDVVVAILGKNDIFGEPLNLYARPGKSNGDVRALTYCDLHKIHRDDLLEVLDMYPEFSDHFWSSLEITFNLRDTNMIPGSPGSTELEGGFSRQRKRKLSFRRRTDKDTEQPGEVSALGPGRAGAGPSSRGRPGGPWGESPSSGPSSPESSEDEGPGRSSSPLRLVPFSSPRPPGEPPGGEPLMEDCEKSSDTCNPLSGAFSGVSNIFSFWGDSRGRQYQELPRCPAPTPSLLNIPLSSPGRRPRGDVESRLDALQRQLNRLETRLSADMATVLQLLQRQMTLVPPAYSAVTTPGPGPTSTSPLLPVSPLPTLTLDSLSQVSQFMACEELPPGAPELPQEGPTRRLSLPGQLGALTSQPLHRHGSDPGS

## CO[C@H]1/C=C/O[C@@]2(C)Oc3c(C)c(O)c4c(O)c(c(/C=N/N5CCN(C)CC5)c(O)c4c3C2=O)NC(=O)/C(C)=C\C=C\[C@H](C)[C@H](O)[C@@H](C)[C@@H](O)[C@@H](C)[C@H](OC(C)=O)[C@@H]1C
[1]
  outcome: inactive
[2]
  max response: 12.2% and 0.217%
[3]
  max response: -24.8% (inactive) and 0.888% (inactive)
[4]
  activity change % (negative = inhibition): 4.86% (inactive) and -12.3% (inactive)
[5]
  outcome: inactive
[6]
  Potency: 54.5 µM (active)
[7]
  activation: -10.4% (inactive) and -9.54% (inactive)
[8]
  activation: -0.981% (inactive) and -2.03% (inactive)
[9]
  activation: 0.185% (inactive) and -0.0706% (inactive)
[10]
  max response: -9.67% (inactive) and -6.67% (inactive)
[11]
  outcome: inactive
[12]
  outcome: inactive
[13]
  outcome: inactive
[14]
  max response: -3.19% (inactive) and -26% (inactive)
[15]
  max response: -14.9% (inactive) and -19.1% (inactive)
[16]
  outcome: inactive
[17]
  Potency: 16.6 µM (active)
[18]
  Potency: inactive
[19]
  Z-AUC: 1.24 (inactive)
[19]; measured here: PEO1 parental Z-AUC
  Z-AUC: 1.13
[19]; measured here: PEO4 Z-AUC
  Z-AUC: 1.29
